Results filed as inconclusive are left out. Entries that show only a call come without a potency. Calls of active or inactive are those of the source. Calls follow the shape of the full dose curve.
Assay: p53 small molecule agonists, cell-based qHTS assay with rat liver microsomes (AID 1963578)
Settings: HCT-116 p53RE-bla, beta-lactamase ratio, 16 h; series mostly up to 66 µM
Outline: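 Fluorescence from a beta-lactamase reporter under a p53 response element was measured after cells had been incubated 16 h at 37 C with test compound and rat liver microsomes plus NADPH (0.5 mg/mL final each).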

| Compound | Potency |
| --- | --- |
| COc1ccc(C(=O)c2c(C)n(CCN3CCOCC3)c3ccccc23)cc1 | inactive |
| COC(=O)N(C(=O)N1COC2(C(=O)OC)Cc3cc(Cl)ccc3C2=N1)c1ccc(OC(F)(F)F)cc1 (centres undefined) | inactive |
| CCN1CCC2(CC1)COc1cc3c(cc12)N(C(=O)c1ccc(-c2ccc(-c4nnc(C)o4)cc2C)cc1)CC3 | inactive |
| COc1cc(CC(C)N)c(OC)cc1Br (centres undefined) | inactive |
| O=C(CCl)C(Cl)Cl | inactive |
| CC(=O)CCc1ccc2c(c1)OCO2 | inactive |
| CC[C@H]1C[C@H]2[C@@H]3CCC4=CC(=O)CC[C@@H]4[C@H]3CC[C@]2(C)[C@H]1O | inactive |
| CCCCc1c(C)nc(NCC)nc1OS(=O)(=O)N(C)C | inactive |

Assay: p53 small molecule agonists, cell-based qHTS assay with human liver microsomes: qHTS cell viability counter screen (AID 1963579); also: nearly all actives have a fitted effect of over 45% in size; also: potency is read from the fitted curve at half-maximal effect
Settings: p53RE-bla HCT-116 viability, ATP luminescence, 16 h, HLM; series mostly up to 66 µM
Outline: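 Seed p53RE-bla cells at 4,000 per well; incubate 5 h at 37 C; add compound, human liver microsomes and NADPH; incubate 16 h at 37 C; add CellTiter-Glo; after 30 min at room temperature, read luminescence.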

| Compound | Potency |
| --- | --- |
| CCCN1CCC[C@@H]2Cc3[nH]ncc3C[C@H]21 | inactive |
| C=CC[C@]1(O)CC[C@H]2[C@@H]3CCC4=CC(=O)CCC4=C3C=C[C@@]21C | inactive |
| NP(N)(=O)NC(=O)c1ccc(F)cc1 | inactive |
| CCOC(=O)COc1ccc(Cl)cc1Cl | inactive |
| CCOc1cccc(C2(N3CCN(c4ccccc4)CC3)CCC(C)CC2)c1 (centres undefined) | inactive |
| COP(=O)(OC)Oc1ccc([N+](=O)[O-])cc1 | inactive |
| COc1cc(Cl)c(OC)cc1Cl | inactive |
| CC(Cc1ccccc1)NCCn1cnc2c1c(=O)n(C)c(=O)n2C (centres undefined) | inactive |
| Cc1cccc(OP(=O)(Oc2cccc(C)c2)Oc2cccc(C)c2)c1 | inactive |
| OP(O)c1ccccc1 | inactive |
| Oc1ccc2ccc3cccc4ccc1c2c34 | inactive |
| ClCc1cccc(Cl)c1 | inactive |
| COP(=S)(OC)Oc1c(Cl)cc(C)cc1Cl | inactive |
| CCOP(=S)(OCC)SCS(=O)(=O)CC | inactive |
| CN(C)CCc1c[nH]c2cccc(O)c12 | inactive |
| COP(N)(=S)Oc1ccccc1C(=O)OC(C)C (centres undefined) | inactive |

| Compound | Potency |
| --- | --- |
| N#Cc1c(-c2ccc(Cl)cc2)[nH]c(C(F)(F)F)c1Br | inactive |
| CNP(=O)(OC)Oc1ccc(C(C)(C)C)cc1Cl (centres undefined) | inactive |
| Cc1cccc2sc3nncn3c12 | inactive |
| CC1(C)CN=C(NN=C(/C=C/c2ccc(C(F)(F)F)cc2)/C=C/c2ccc(C(F)(F)F)cc2)NC1 | inactive |
| CCC1(c2ccccc2)C(=O)NC(=O)NC1=O | inactive |
| O=c1[nH]c(Cl)c(Cl)cc1Cl | inactive |
| CC(=O)[O][Sn]([c]1ccccc1)([c]1ccccc1)[c]1ccccc1 | 6.46 µM (active) |
| C=C(Cl)CSC(=S)N(CC)CC | inactive |
| ClC(Cl)C(Cl)Cl | inactive |
| CN(C)C(=O)Nc1cccc(OC(=O)NC(C)(C)C)c1 | inactive |
| CNC(=O)Oc1ccc(N(C)C)c(C)c1 | inactive |
| CC(C)(C)c1ccc(OP(=O)(Oc2ccccc2)Oc2ccccc2)cc1 | inactive |
| COC(=O)C(C)N(C(=O)c1ccco1)c1c(C)cccc1C (centres undefined) | inactive |
| C#CC1(O)CCCCC1 | inactive |
| CSc1ccc(C(=O)C(C)(C)N2CCOCC2)cc1 | inactive |
